Test results reported in PubChem BioAssay (EPA / NIEHS).
Active and inactive are the calls of the source. The calls were made as follows: active = hit-call score of the fitted dose curve at least 0.9, where 1 is the maximum; inactive = score below 0.9.

read-out: succinate dehydrogenase complex iron sulfur subunit B (SDHB), SDHB (gene 6390); experiment: LTEA_HepaRG_SDHB: Life Technologies and Expression Analysis (LTEA) Assay for succinate dehydrogenase complex iron sulfur subunit B (SDHB) using HepaRG (AID 2283528); conditions: mRNA level, 48 h; actives raise or lower the signal
Procedure: LTEA_HepaRG is a cell based, multiplexed-readout assay that uses HepaRG, a human liver cell line, with measurements taken at 48 hours after chemical dosing on a 96-well plate.LTEA_HepaRG_SDHB is one of 102 assay component(s) measured in the LTEA HepaRG cell culture assay. It is a marker of Cell proliferation, survival, death.Data from the assay component LTEA_HepaRG_SDHB was analyzed into 1 endpoint. This assay endpoint, LTEA_HepaRG_SDHB, was analyzed with bidirectional fitting relative to DMSO as the negative control and baseline of activity. Using a type of inducible reporter, measures of mRNA induction for gain or loss-of-signal activity can be used to understand regulation of transcription factor activity. To generalize the intended target to other relatable targets, this assay endpoint is annotated to the oxidoreductase intended target family, where the subfamily is ubiquinone.
A total of 1060 chemcials from the ToxCast library were tested in eight-point concentration-response experiments. Cell culture and cytotoxicity assays were conducted at Thermo Fisher Scientific's Custom Services facility (Madison, WI). A single lot of human HepaRG cells (Thermo Fisher Scientific, Frederick, MD) was used for the cell culture experiments. 96-well format collagen type I coated plates of human HepaRG cells were prepared using established methods. Briefly, cryopreserved HepaRG cells were thawed, plated at a density of approximately 100,000 cells/well in HepaRG Thaw, Plate, and General Purpose media (HPRG770, Thermo Fisher Scientific), and incubated for 48 hours. 0.5% DMSO was selected as vehicle control to balance the requisite need of DMSO in HepaRG cultures to maintain differentiation (for example, baseline metabolism, proportions of hepatocytes vs. cholangiocytes), while enabling further hepatic receptor pathway activation (for example, PXR and CAR) in response to chemical exposure. 48 hours after plating, the culture medium was replaced with HepaRG Serum-Free Incudtion Media. Cells were exposed to each test chemical in duplicate and maintained in CO2 incubators for another 48 hours. Chemical plates were thawed to room temperature and 200x concentrations of treatment groups were prepared. 8-point conentration-reponse curves were made with the highest exposure at 100 uM, followed by half-log dilutions, all in 0.5% DMSO. Each test plate contained variouse controls, induction positive controls (1mM phenobarbital), cytotoxicity positive controls ([…] aflatoxin B1), vehicle controls (0.5% DMSO), and total lysis controls (0.5% DMSO). Cell morphology images were taken using an Essen IncuCyte FLR automated microscope, with six 96-well plates imaged in about 24 minutes. Images were captured and exported and JPEG files. Spent culture media was transfered to black-well plates for the LDH assay, and remaining media was sorted at -80 C for later use. Cells were treated with RLT buffer and frozen until shipped for gene expression analysis. Total RNA was isolated from the cell suspension in 75 uL of Buffer RLT (Qiagen, Germantown, MD 20874) by Quintiles/Expression Analysis (Durham, NC) using a custom isolation procedure. Total RNA from each plate well was transferred to a preamplification plate. Fluidigm's 96.96 Dynamic ArrayTM (Fluidigm, Amsterdam, the Netherlands) technology was used for gene expression analyses by quantitative reverse transcription polymerase chain reaction (qRT-PCR, performed by Quintiles/Expression Analysis, Durham, NC)89. Standard TaqManTM Assays (Applied Biosystems/ThermoFisher Scientific, Foster City, CA) were used to assess the expression of 93 genes selected based on their selectivity and sensitivity to important hepatic receptors known to be modulated by environmental chemicals; importance in human hepatocyte functionality; and hepatotoxicity. […]

| SMILES | outcome | AC50 |
| --- | --- | --- |
| ClC(Cl)=C(c1ccc(Cl)cc1)c1ccc(Cl)cc1 | inactive |  |
| CC(C)C(=O)OCC(C)(C)C(OC(=O)C(C)C)C(C)C (stereo not given) | inactive |  |
| CN(C)c1nc(=O)n(C2CCCCC2)c(=O)n1C | inactive |  |
| CC1=C2C[C@H]3[C@@H](CC=C4C[C@@H](O)CC[C@@]43C)[C@@H]2CC[C@]12O[C@@H]1C[C@H](C)CN[C@H]1[C@H]2C | inactive |  |
| ClC1=C(Cl)[C@]2(Cl)[C@@H]3[C@@H](Cl)[C@H]4O[C@H]4[C@@H]3C1(Cl)C2(Cl)Cl | inactive |  |
| O=C(O)C(F)(F)C(F)(F)C(F)(F)C(F)(F)C(F)(F)F | inactive |  |
| Cc1cccc([N+](=O)[O-])c1 | inactive |  |
| Nc1ccc(-c2ccc(N)cc2)cc1 | inactive |  |
| CN(C)CCO | inactive |  |
| Oc1c(Cl)c(Cl)c(Cl)c(Cl)c1Cl |  | 2.04 µM (active) |
| C=CC(=O)NCNC(=O)C=C | inactive |  |
| CCOP(=S)(OCC)SCSC(C)(C)C | inactive |  |
| CCCCCCCCCc1ccc(O)cc1 | inactive |  |
| CC(C)(O)C(=O)Nc1ccc([N+](=O)[O-])c(C(F)(F)F)c1 | inactive |  |
| C1CC2OC2CC1C1CO1 (stereo not given) | inactive |  |
| COc1ccc(O)c(C(C)(C)C)c1 | inactive |  |
| Nn1cnnc1 | inactive |  |
| CO/C=C(/C(=O)OC)c1ccccc1COc1cccc(C(F)(F)F)n1 | inactive |  |
| COS(=O)(=O)OC | inactive |  |
| Clc1ccc(Cl)cc1 | inactive |  |

| SMILES | outcome | AC50 |
| --- | --- | --- |
| CCCCCCCCOC(=O)c1ccccc1C(=O)OCCCCCCCC | inactive |  |
| ClC1=C(Cl)[C@]2(Cl)[C@@H]3[C@H]4C[C@H]([C@@H]5O[C@H]45)[C@@H]3[C@@]1(Cl)C2(Cl)Cl | inactive |  |
| Clc1ccc(C(c2ccccc2Cl)C(Cl)(Cl)Cl)cc1 (stereo not given) | inactive |  |
| NS(=O)(=O)C(F)(F)C(F)(F)C(F)(F)C(F)(F)C(F)(F)C(F)(F)C(F)(F)C(F)(F)F |  | 4.97 µM (active) |
| CCCCCCOC(=O)c1ccccc1C(=O)OCCCCCC | inactive |  |
| Oc1ccc(C(c2ccc(O)cc2)(C(F)(F)F)C(F)(F)F)cc1 | inactive |  |
| Cc1ccccc1O | inactive |  |
| O=C(NC(=O)c1c(F)cccc1F)Nc1cc(Cl)c(OC(F)(F)C(F)F)c(Cl)c1 | inactive |  |
| CCCN(CCC)N=O | inactive |  |
| CC(C)(c1ccccc1)c1ccc(O)cc1 | inactive |  |
| O=NN(c1ccccc1)c1ccccc1 | inactive |  |
| Cc1ccccc1[N+](=O)[O-] | inactive |  |
| Oc1ccc(Cl)cc1Cl | inactive |  |
| c1cc2ccc3cccc4ccc(c1)c2c34 | inactive |  |
| ClC1=C(Cl)[C@]2(Cl)[C@@H]3[C@@H]4C[C@@H]([C@H]5O[C@@H]45)[C@@H]3[C@@]1(Cl)C2(Cl)Cl | inactive |  |
| CCCCCCCCCC[N+](C)(C)CCCCCCCCCC | inactive |  |
| Cc1cc2c3c(c1)C(c1ccccc1)=N[C@@H](NC(=O)c1ccncc1)C(=O)N3CC2 | inactive |  |
| O=C(NC(=O)c1cc(F)c(F)cc1Cl)Nc1cc(F)ccc1N1CCC(C(=O)O)CC1 | inactive |  |
| O=S(=O)(O)C(F)(F)C(F)(F)C(F)(F)C(F)(F)F | inactive |  |
| CCC(=O)O[C@H]1CC[C@H]2[C@@H]3CCC4=CC(=O)CC[C@]4(C)[C@H]3CC[C@]12C | inactive |  |
